In article PMC7862700, “An all-to-all approach to the identification of sequence-specific readers for epigenetic DNA modifications on cytosine”:

Experiments:
Experiment in all cases: DAPPL (digital affinity profiling via proximity ligation, sequencing); 10 mM Tris-HCl pH 7.5, 50 mM NaCl, 1 mM DTT, 4% glycerol, room temperature, 30 min; GST-TFs on glutathione beads, 16-mer random dsDNA library, 0.1% formaldehyde crosslink after washing; high values mean tight binding
Conditions in all cases: protein: recombinant; tags: N-terminal GST; dsDNA, one strand shown
ERF = target: T1, ERF (Homo sapiens, UniProt P50548 1-548)
T1 sequence: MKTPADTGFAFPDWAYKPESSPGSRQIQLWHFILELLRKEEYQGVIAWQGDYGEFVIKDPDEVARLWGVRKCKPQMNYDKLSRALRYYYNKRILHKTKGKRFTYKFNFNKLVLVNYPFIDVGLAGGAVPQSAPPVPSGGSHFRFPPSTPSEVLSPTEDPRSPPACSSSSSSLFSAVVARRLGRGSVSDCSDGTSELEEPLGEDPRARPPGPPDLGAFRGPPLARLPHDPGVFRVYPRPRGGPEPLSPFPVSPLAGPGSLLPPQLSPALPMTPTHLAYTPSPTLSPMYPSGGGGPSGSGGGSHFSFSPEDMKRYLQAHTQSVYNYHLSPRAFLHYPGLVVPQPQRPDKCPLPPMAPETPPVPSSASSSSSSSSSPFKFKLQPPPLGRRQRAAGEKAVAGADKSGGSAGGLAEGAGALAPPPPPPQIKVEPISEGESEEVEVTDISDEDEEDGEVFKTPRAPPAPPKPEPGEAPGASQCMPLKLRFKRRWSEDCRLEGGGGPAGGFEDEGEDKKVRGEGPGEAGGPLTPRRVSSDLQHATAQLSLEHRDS
Procedure, shortened: (§1)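 Each value of binding signal is a hexamer's read frequency for a factor divided by the same hexamer's frequency in the tag-only sample. Barcoded, bead-captured GST fusions of human transcription factors made in yeast were pooled with that sample and incubated with 200 nmole of a random double-stranded 16-mer DNA library in Tris/NaCl/DTT/glycerol buffer at room temperature for 30 min. Washing, 0.1% formaldehyde crosslinking, proximity ligation, PCR and Illumina NextSeq500 sequencing followed.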

ETV3L = target: T2, ETV3L (Homo sapiens, UniProt Q6ZN32 1-361)
T2 sequence: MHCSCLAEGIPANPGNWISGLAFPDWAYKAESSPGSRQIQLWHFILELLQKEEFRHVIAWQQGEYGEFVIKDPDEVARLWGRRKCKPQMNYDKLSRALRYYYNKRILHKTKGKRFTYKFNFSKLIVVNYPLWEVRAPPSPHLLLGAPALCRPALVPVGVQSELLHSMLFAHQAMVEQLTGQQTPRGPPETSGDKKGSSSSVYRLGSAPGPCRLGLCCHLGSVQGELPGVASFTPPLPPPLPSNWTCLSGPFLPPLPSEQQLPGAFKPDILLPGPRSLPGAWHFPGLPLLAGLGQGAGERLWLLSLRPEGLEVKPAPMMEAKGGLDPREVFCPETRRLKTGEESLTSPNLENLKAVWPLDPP
Procedure, shortened: as §1

ETS2 = target: T3, ETS2 (Homo sapiens, UniProt P15036 1-469)
T3 sequence: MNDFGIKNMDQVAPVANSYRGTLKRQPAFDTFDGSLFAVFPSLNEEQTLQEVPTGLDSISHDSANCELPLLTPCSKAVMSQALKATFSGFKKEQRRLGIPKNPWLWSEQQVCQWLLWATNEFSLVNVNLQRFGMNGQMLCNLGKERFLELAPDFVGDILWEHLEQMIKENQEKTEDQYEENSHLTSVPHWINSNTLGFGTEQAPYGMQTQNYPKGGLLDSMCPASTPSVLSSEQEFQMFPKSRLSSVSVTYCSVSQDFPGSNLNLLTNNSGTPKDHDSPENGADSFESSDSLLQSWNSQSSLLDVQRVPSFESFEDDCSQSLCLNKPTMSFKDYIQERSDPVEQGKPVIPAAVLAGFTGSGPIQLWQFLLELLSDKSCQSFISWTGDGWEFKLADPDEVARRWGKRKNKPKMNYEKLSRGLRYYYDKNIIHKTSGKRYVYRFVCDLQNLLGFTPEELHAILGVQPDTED
Procedure, shortened: as §1

SPDEF = target: T4, SPDEF (Homo sapiens, UniProt O95238 1-335)
T4 sequence: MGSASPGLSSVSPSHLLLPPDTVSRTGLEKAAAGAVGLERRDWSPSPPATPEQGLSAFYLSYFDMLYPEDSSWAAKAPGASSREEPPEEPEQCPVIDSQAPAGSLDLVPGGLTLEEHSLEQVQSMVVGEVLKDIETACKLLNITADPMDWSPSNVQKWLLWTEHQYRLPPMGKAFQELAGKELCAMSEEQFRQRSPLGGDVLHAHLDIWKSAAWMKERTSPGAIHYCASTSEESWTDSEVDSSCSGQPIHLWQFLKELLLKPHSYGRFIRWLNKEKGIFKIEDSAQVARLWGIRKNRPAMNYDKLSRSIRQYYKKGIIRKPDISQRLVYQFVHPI
Procedure, shortened: as §1

ETV7 = target: T5, ETV7 (Homo sapiens, UniProt Q9Y603 1-341)
T5 sequence: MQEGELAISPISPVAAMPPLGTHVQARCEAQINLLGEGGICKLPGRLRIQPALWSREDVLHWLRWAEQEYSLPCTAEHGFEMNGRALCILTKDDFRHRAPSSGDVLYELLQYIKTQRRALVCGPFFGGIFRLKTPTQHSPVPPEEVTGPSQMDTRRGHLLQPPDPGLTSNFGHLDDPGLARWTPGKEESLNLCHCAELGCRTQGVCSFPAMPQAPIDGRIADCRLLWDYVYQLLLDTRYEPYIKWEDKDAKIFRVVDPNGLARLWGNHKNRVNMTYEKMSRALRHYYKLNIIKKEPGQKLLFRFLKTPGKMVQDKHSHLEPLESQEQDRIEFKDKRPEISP
Procedure, shortened: as §1

ELF5 = target: T6, ELF5 (Homo sapiens, UniProt Q9UKW6-2 1-255)
T6 sequence: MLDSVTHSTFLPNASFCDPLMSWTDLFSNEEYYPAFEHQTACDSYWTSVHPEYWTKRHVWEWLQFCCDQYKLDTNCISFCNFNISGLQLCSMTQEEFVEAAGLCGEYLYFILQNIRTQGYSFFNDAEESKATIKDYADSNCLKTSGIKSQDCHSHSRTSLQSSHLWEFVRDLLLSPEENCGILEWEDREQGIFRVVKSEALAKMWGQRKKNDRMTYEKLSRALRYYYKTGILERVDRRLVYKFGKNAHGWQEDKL
Procedure, shortened: as §1

ETV3 = target: T7, ETV3 (Homo sapiens, UniProt P41162-2 1-143)
T7 sequence: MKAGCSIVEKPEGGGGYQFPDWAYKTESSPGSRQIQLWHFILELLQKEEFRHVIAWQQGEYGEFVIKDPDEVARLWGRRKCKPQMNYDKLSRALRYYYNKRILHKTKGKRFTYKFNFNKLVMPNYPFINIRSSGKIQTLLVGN
Procedure, shortened: as §1

ETV6 = ETV6 (Homo sapiens, UniProt P41212 1-452)
Sequence of ETV6 (P41212 whole entry): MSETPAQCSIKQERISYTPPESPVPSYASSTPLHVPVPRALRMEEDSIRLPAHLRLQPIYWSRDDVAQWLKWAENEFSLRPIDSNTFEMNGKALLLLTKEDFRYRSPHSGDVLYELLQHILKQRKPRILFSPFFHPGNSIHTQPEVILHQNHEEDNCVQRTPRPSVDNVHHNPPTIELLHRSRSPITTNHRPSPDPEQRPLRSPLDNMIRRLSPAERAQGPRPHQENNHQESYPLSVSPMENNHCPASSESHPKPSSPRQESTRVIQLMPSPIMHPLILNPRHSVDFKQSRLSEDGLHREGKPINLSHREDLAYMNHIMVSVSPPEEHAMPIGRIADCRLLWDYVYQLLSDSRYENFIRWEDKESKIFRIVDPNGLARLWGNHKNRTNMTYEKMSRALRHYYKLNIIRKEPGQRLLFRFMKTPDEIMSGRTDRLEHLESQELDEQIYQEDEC
Procedure, shortened: as §1

TTCCTC
binding signal (ERF): 2.13 fold enrichment (6-mer frequency, TF over GST control)
binding signal (ETV3L): 2.21 fold enrichment (6-mer frequency, TF over GST control)
binding signal (ETS2): 2.22 fold enrichment (6-mer frequency, TF over GST control)
binding signal (SPDEF): 1.96 fold enrichment (6-mer frequency, TF over GST control)
binding signal (ETV7): 1.96 fold enrichment (6-mer frequency, TF over GST control)
binding signal (ELF5): 3.84 fold enrichment (6-mer frequency, TF over GST control)
binding signal (ETV3): 2.38 fold enrichment (6-mer frequency, TF over GST control)
binding signal (ETV6): 2.48 fold enrichment (6-mer frequency, TF over GST control)

CTCGGC
binding signal (ERF): 1.34 fold enrichment (6-mer frequency, TF over GST control)
binding signal (ETV3L): 1.26 fold enrichment (6-mer frequency, TF over GST control)
binding signal (ETS2): 1.31 fold enrichment (6-mer frequency, TF over GST control)
binding signal (SPDEF): 1.22 fold enrichment (6-mer frequency, TF over GST control)
binding signal (ETV7): 1.34 fold enrichment (6-mer frequency, TF over GST control)
binding signal (ELF5): 1.34 fold enrichment (6-mer frequency, TF over GST control)
binding signal (ETV3): 1.36 fold enrichment (6-mer frequency, TF over GST control)
binding signal (ETV6): 1.37 fold enrichment (6-mer frequency, TF over GST control)

TGATGA
binding signal (ERF): 1.25 fold enrichment (6-mer frequency, TF over GST control)
binding signal (ETV3L): 1.4 fold enrichment (6-mer frequency, TF over GST control)
binding signal (ETS2): 1.28 fold enrichment (6-mer frequency, TF over GST control)
binding signal (SPDEF): 1.19 fold enrichment (6-mer frequency, TF over GST control)
binding signal (ETV7): 1.26 fold enrichment (6-mer frequency, TF over GST control)
binding signal (ELF5): 1.21 fold enrichment (6-mer frequency, TF over GST control)
binding signal (ETV3): 1.33 fold enrichment (6-mer frequency, TF over GST control)
binding signal (ETV6): 1.34 fold enrichment (6-mer frequency, TF over GST control)

GGGTTT
binding signal (ERF): 1.17 fold enrichment (6-mer frequency, TF over GST control)
binding signal (ETV3L): 1.1 fold enrichment (6-mer frequency, TF over GST control)
binding signal (ETS2): 1.1 fold enrichment (6-mer frequency, TF over GST control)
binding signal (SPDEF): 1 fold enrichment (6-mer frequency, TF over GST control)
binding signal (ETV7): 1.12 fold enrichment (6-mer frequency, TF over GST control)
binding signal (ELF5): 1.1 fold enrichment (6-mer frequency, TF over GST control)
binding signal (ETV3): 1.18 fold enrichment (6-mer frequency, TF over GST control)
binding signal (ETV6): 1.07 fold enrichment (6-mer frequency, TF over GST control)

CACTTC
binding signal (ERF): 3.07 fold enrichment (6-mer frequency, TF over GST control)
binding signal (ETV3L): 3.63 fold enrichment (6-mer frequency, TF over GST control)
binding signal (ETS2): 3.66 fold enrichment (6-mer frequency, TF over GST control)
binding signal (SPDEF): 3.55 fold enrichment (6-mer frequency, TF over GST control)
binding signal (ETV7): 3.64 fold enrichment (6-mer frequency, TF over GST control)
binding signal (ELF5): 4.43 fold enrichment (6-mer frequency, TF over GST control)
binding signal (ETV3): 3.65 fold enrichment (6-mer frequency, TF over GST control)
binding signal (ETV6): 4.24 fold enrichment (6-mer frequency, TF over GST control)

TCCTGA
binding signal (ERF): 1.26 fold enrichment (6-mer frequency, TF over GST control)
binding signal (ETV3L): 1.43 fold enrichment (6-mer frequency, TF over GST control)
binding signal (ETS2): 1.59 fold enrichment (6-mer frequency, TF over GST control)
binding signal (SPDEF): 1.69 fold enrichment (6-mer frequency, TF over GST control)
binding signal (ETV7): 1.32 fold enrichment (6-mer frequency, TF over GST control)
binding signal (ELF5): 1.92 fold enrichment (6-mer frequency, TF over GST control)
binding signal (ETV3): 1.71 fold enrichment (6-mer frequency, TF over GST control)
binding signal (ETV6): 1.51 fold enrichment (6-mer frequency, TF over GST control)

CCTAAC
binding signal (ERF): 1.53 fold enrichment (6-mer frequency, TF over GST control)
binding signal (ETV3L): 1.45 fold enrichment (6-mer frequency, TF over GST control)
binding signal (ETS2): 1.38 fold enrichment (6-mer frequency, TF over GST control)
binding signal (SPDEF): 1.41 fold enrichment (6-mer frequency, TF over GST control)
binding signal (ETV7): 1.25 fold enrichment (6-mer frequency, TF over GST control)
binding signal (ELF5): 1.39 fold enrichment (6-mer frequency, TF over GST control)
binding signal (ETV3): 1.32 fold enrichment (6-mer frequency, TF over GST control)
binding signal (ETV6): 1.3 fold enrichment (6-mer frequency, TF over GST control)

CTGTCC
binding signal (ERF): 1.28 fold enrichment (6-mer frequency, TF over GST control)
binding signal (ETV3L): 1.13 fold enrichment (6-mer frequency, TF over GST control)
binding signal (ETS2): 1.33 fold enrichment (6-mer frequency, TF over GST control)
binding signal (SPDEF): 1.27 fold enrichment (6-mer frequency, TF over GST control)
binding signal (ETV7): 1.28 fold enrichment (6-mer frequency, TF over GST control)
binding signal (ELF5): 1.3 fold enrichment (6-mer frequency, TF over GST control)
binding signal (ETV3): 1.14 fold enrichment (6-mer frequency, TF over GST control)
binding signal (ETV6): 1.26 fold enrichment (6-mer frequency, TF over GST control)

ACCTCG
binding signal (ERF): 1.2 fold enrichment (6-mer frequency, TF over GST control)
binding signal (ETV3L): 1.22 fold enrichment (6-mer frequency, TF over GST control)
binding signal (ETS2): 1.11 fold enrichment (6-mer frequency, TF over GST control)
binding signal (SPDEF): 1.06 fold enrichment (6-mer frequency, TF over GST control)
binding signal (ETV7): 1.21 fold enrichment (6-mer frequency, TF over GST control)
binding signal (ELF5): 1.06 fold enrichment (6-mer frequency, TF over GST control)
binding signal (ETV3): 1.1 fold enrichment (6-mer frequency, TF over GST control)
binding signal (ETV6): 1.09 fold enrichment (6-mer frequency, TF over GST control)
